# Laboratory results reported in PubChem BioAssay AID602252 (Broad Institute, 2012).
# Hit rate of the full screen: of about 300,000 compounds, about 2,700 (0.9%) were called active.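 Rule for the calls: active = mean inhibition of at least 30% with at least half of replicates also reaching 30%; inconclusive = no clear call, values can overlap the other calls; inactive = the rest.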 The list comes from a sample in which actives are over-represented; it also holds similar structures and randomly drawn compounds.
# Target: Golgi-associated PDZ and coiled-coil motif-containing protein (Homo sapiens) (UniProt Q9HD26)
# Assay: blockade of CAL PDZ-reporter peptide interaction – biochemical, fluorescence polarization, untagged CAL PDZ, HTS, primary screen (AID 602252);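 note: 0% = DMSO neutral control and 100% = excess unlabeled competitor peptide PRC23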
# Conditions: purified CAL PDZ, TMR-peptide fluorescence polarization, 1 h; at 24.9 µM; active compounds read high
row,Compound,inhibition
1,O=C(CNCCO)NC12CC3CC(CC(C3)C1)C2,40.5% (active)
2,COc1cc2c(cc1OC)C1C(=O)c3cc(OS(C)(=O)=O)c(OC)cc3C1N(C)C2=O (stereo not drawn),-1.26% (inactive)
3,CC(C)N(Cc1nnc(-c2ccccc2Br)o1)C(=O)c1cc(Cl)nc2ccccc12,2.14% (inactive)
4,COc1ccc(Cc2nnc(NC(=O)c3ccc(OC)cc3OC)s2)cc1,-2.81% (inactive)
5,CCOC(=O)C1CCCN(C(=O)C2CCN(S(=O)(=O)c3ccc(Cl)c(C(F)(F)F)c3)CC2)C1 (stereo not drawn),-2.17% (inactive)
6,O=C(NCCC(=O)N1O[C@@H]2C=C[C@H]1C2)OCC1c2ccccc2-c2ccccc21,-5.2% (inactive)
7,COC(=O)c1ccc(NCc2cc(O)ccc2O)cc1,0.712% (inactive)
8,Cc1cc(OCCCC(=O)Nc2cc(S(=O)(=O)N3CCOCC3)ccc2N2CCOCC2)ccc1Cl,-3.89% (inactive)
9,Nn1c(Cc2cccc3ccccc23)nnc1SCC(=O)N1CC(=O)Nc2ccccc21,1.45% (inactive)
10,Cc1ccc(S(=O)(=O)NC2CCCCCC2)cc1,0.011% (inactive)
11,CSc1ncccc1C(=O)N1CCCC(CCC(=O)NCc2ccccc2F)C1 (stereo not drawn),4.75% (inactive)
12,O=C(Nc1ccn(CCCNCc2ccc3[nH]ccc3c2)c(=O)n1)OCc1ccccc1,-6.18% (inactive)
13,O=S(=O)(c1ccc(OCC(O)CN2CCN(c3ccccc3Cl)CC2)cc1)N1CCOCC1 (stereo not drawn),-2.34% (inactive)
14,O=C1/C(=C\c2ccc([N+](=O)[O-])cc2)CS(=O)(=O)C/C1=C/c1ccc([N+](=O)[O-])cc1,-4.54% (inactive)
15,Cc1cn(C2CC(O)C(CO)O2)c(=O)n(CCCc2ccccc2)c1=O (stereo not drawn),-2.38% (inactive)
16,O=C(O)CN1CCN(C(c2ccccc2)c2ccccc2)CC1,0.69% (inactive)
17,CC(C)NC(=S)N1CCN(C(c2ccccc2)c2ccccc2)CC1,-1.91% (inactive)
18,Cc1cccc(C(=O)N[C@H](C(=O)NCc2cccs2)C(C)C)c1,-0.924% (inactive)
19,Cc1cc([N+](=O)[O-])ccc1NS(=O)(=O)c1ccccc1,2.21% (inactive)
20,CCO[C@H]1OC(C(=O)N2CCCCCCC2)=C[C@@H](c2ccc(C(F)(F)F)cc2)[C@@H]1CCCO,-1.81% (inactive)

row,Compound,inhibition
1,COc1ccc(CNC(=O)C2CCN(S(=O)(=O)N3CCOCC3)CC2)cc1,-1.68% (inactive)
2,O=C(Nc1ccc(Cl)cc1)N1CCc2[nH]c3ccccc3c2C1,-12.5% (inactive)
3,CC(C)(C)Nc1c(N)c(=O)oc2ccccc12,3.5% (inactive)
4,CN(Cc1ccc(F)cc1)C(=O)COc1ccc2ccccc2c1,-2.25% (inactive)
5,O=[N+]([O-])c1cc(S(=O)(=O)NCCc2ccccn2)ccc1Cl,40.3% (active)
6,Cc1ccc(CS(=O)Cc2ccc(C(=O)N3CCOCC3)o2)cc1 (stereo not drawn),61.7% (active)
7,COC(=O)c1ccc(NC(=S)Nc2cccc(C)n2)cc1,52.8% (active)
8,CCN(C[C@H]1N[C@@](CC)(C(=O)OC)[C@H]2C(=O)N(Cc3ccccc3)C(=O)[C@@H]12)S(=O)(=O)c1ccc(C(F)(F)F)cc1,-1.59% (inactive)
9,COc1ccc(CCC(=O)Nc2ccc(Cl)c(S(=O)(=O)N3CCOCC3)c2)cc1OC,-22.4% (inactive)
10,COc1cccc(/C=C/c2ccc3ccccc3n2)c1OC(C)=O,-0.936% (inactive)
11,C=CC(=O)Nc1ccc(Nc2ccnc(Nc3ccc(N4CCN(C)CC4)cc3)n2)cc1,-0.863% (inactive)
12,COc1cc(OC)c(C(=O)NNC(=O)c2ccc(NS(=O)(=O)c3cccs3)cc2)cc1OC,-2.8% (inactive)
13,O=C(NCc1ccc2c(c1)OCO2)c1cc(F)c(F)cc1Cl,-5.1% (inactive)
14,Cc1cc(C)c2c(-n3cccc3)c(NC(=O)OCc3ccccc3)sc2n1,-1.91% (inactive)
15,CCn1c(SCC(=O)Nc2ccc(S(=O)(=O)Nc3onc(C)c3C)cc2)nnc1-c1ccccc1,30.7% (active)
16,CC(C)/C=N/NC(=O)c1cc(Br)ccc1O,-1.22% (inactive)
17,Cc1[nH]n(-c2ccc([N+](=O)[O-])cc2)c(=O)c1C=NCCN1CCN(C(=O)c2ccccc2F)CC1,51.8% (active)
18,Cc1ccc(CNC(=O)C(=O)c2cn(CC(=O)N3CCOCC3)c3ccccc23)cc1,-3.01% (inactive)
19,COC1=CC(=O)OC(c2ccc(OC)cc2)C1 (stereo not drawn),45% (active)
20,CN1CCN(C(=O)c2ccc(-c3ccc(Br)cc3)o2)CC1,-4.62% (inactive)

row,Compound,inhibition
1,CN1c2ccc(C=O)c3c(C=O)ccc(c23)N(C)C1(C)C,67% (active)
2,CCn1c(-c2ccncc2)n[nH]c1=S,-0.231% (inactive)
3,C=CCNC(=S)N1CCN(CCN=Cc2c(C)[nH]n(-c3ccc([N+](=O)[O-])cc3)c2=O)CC1,-1.05% (inactive)
4,Cc1c(NC(=O)Nc2ccccc2)cccc1[N+](=O)[O-],-0.291% (inactive)
5,COc1ccc2c(c1)C(=O)CC(c1ccccc1)O2 (stereo not drawn),16.3% (inactive)
6,COc1cccc(NC(=O)c2ccccc2SC)c1,0.222% (inactive)
7,Cc1nn(-c2ncccn2)c2c1C(=O)CC(C)(C)C2Br (stereo not drawn),0.781% (inactive)
8,Oc1[nH]c2ccccc2c1N=Nc1c(F)c(F)c(F)c(F)c1F,-3.27% (inactive)
9,CC(C)N(C(=O)[C@H]1C[C@H](CC(=O)NC(C)(C)C)C(=O)N2CCc3c([nH]c4ccc(Cl)cc34)[C@]12C)C(C)C,1.76% (inactive)
10,O=C(Cn1cnc2c(cnn2-c2ccccc2)c1=O)NCc1ccccc1,2.18% (inactive)
11,OCCC1CN(Cc2ccc3nsnc3c2)CCN1C1CCCCC1 (stereo not drawn),77% (active)
12,CC(C)(C)OC(=O)N1CCC(C(=O)Nc2cccc(C(=O)NCCc3ccccc3)c2)CC1,-2.65% (inactive)
13,COc1cc(OC)cc(-c2c(C#Cc3ccsc3)c3cc(-c4ccc(OC)cc4F)ccc3n2C)c1,2.79% (inactive)
14,C=CCn1c(=O)c(C(=O)Nc2ncccc2O)c(O)c2ccccc21,-2.5% (inactive)
15,CC1(C)CC(N2CCN(C(c3ccccc3)c3ccccc3)CC2)=CC(=[N+]2CCCCC2)C1,46.7% (active)
16,CCOC(=O)Cc1csc(NC(=O)COc2ccc3c(C)cc(=O)oc3c2)n1,-3.4% (inactive)
17,Cc1ccccc1OC/C(O)=C(\C#N)c1nc2ccccc2[nH]1,4.87% (inactive)
18,COc1ccccc1-c1nc(C#N)c(N2CCC(C(N)=O)CC2)o1,-2.05% (inactive)
